The panel holds about 83,000 compounds, 20% with a hit somewhere; the sample as a whole holds those more often.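 In brief: 96-well plates, 48 h treatment, single concentration, percent growth endpoint.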 Unmarked numbers belong to inactive results. Calls of active or inactive are those of the source. Rule for the calls: active = growth percent below 10; inactive = the rest.

Among the test systems are HCT-15 colon; HT29 colon; SNB-75 CNS; SNB-19 CNS; U251 CNS; PC-3 prostate; LOX IMVI melanoma; SK-MEL-28 melanoma; SK-MEL-5 melanoma; UACC-62 melanoma.
Common to all, as to assay: NCI-60 one-dose screen, 48 h (100 = growth as untreated, 0 = no growth, -100 = all killed)
Common to all, as to conditions: 10 µM unless noted

On to `CCOC(=O)C/C(=C\c1ccccc1)C(C)=O`, for which the growth in the test on HCT-15 colon was 106%; in the test with HT29 colon, 98.1%; with SNB-75 CNS, 101%; in the test on SNB-19 CNS it was 101%; in the test with U251 CNS, 80.4%; with PC-3 prostate, 76.8%. For the same compound, the growth was 108% with LOX IMVI melanoma and 111% with SK-MEL-28 melanoma.

`Nc1nc2c(c(=O)[nH]1)C(c1ccc3c(c1)OCO3)C=C(C(=O)O)N2` (stereo not drawn): the growth in the test with HCT-15 colon is 111%; with HT29 colon, 108%; with SNB-75 CNS, 85.6%; with SNB-19 CNS, 104%; in the test with U251 CNS, 101%; with SK-MEL-5 melanoma, 102%. Also, the growth is 116% in the test on UACC-62 melanoma and 96.2% in the test on SK-MEL-28 melanoma.

With `COc1ccc(/C=C(\C#N)c2cc3ccccc3n2S(C)(=O)=O)cc1`, the growth in the test on HCT-15 colon is 46.4%; in the test with HT29 colon, 102%; in the test on SNB-75 CNS, 73.1%; with SNB-19 CNS, 82.3%; in the test on U251 CNS it was 96.8%; in the test with SK-MEL-5 melanoma it was 87.8%. Besides, the growth in the test on UACC-62 melanoma was 58.1%; in the test with SK-MEL-28 melanoma it was 82.5%.

For the compound `Cn1cnc2c1c(=O)n(CCC(=O)Nc1ccc(F)cc1)c(=O)n2C`, the growth with HCT-15 colon is 104%; in the test with HT29 colon, 86.6%; in the test on SNB-75 CNS it was 94.6%; in the test on SNB-19 CNS it was 105%; with U251 CNS it was 96.2%; with SK-MEL-5 melanoma, 107%. Further, the growth with LOX IMVI melanoma was 102%; in the test with SK-MEL-28 melanoma it was 110%.

Take `COC(=O)[C@]12CC[C@@H](C)[C@H](C)[C@@H]1C1=CC(=O)[C@@H]3[C@@]4(C)C[C@@H](O)[C@H](O)[C@@]5(C)COC(=C45)C[C@@]3(C)[C@]1(C)CC2`: the growth in the test with HCT-15 colon was 26.5%; with HT29 colon it was 27.4%; in the test on SNB-75 CNS, 32.8%; in the test on SNB-19 CNS it was 60.8%; in the test on U251 CNS, 39.5%; in the test with SK-MEL-5 melanoma it was 41.3%. Also, in the test with LOX IMVI melanoma, the growth was 57%.

`C[C@@H](C(=O)O)c1ccc2c3cc(Cl)ccc3n(Cc3cc(=O)oc4ccc(Cl)cc34)c2c1`: the growth in the test on HCT-15 colon is 99.1%; in the test on HT29 colon, 96.9%; with SNB-75 CNS it was 90.8%; in the test with SNB-19 CNS it was 101%; in the test with U251 CNS, 101%; with PC-3 prostate, 98.3%. The figures for the growth in the test on LOX IMVI melanoma and with SK-MEL-28 melanoma were 96.4% and 99.9%, respectively.

Consider `CCCCn1c(-c2ccc(O)cc2)cn2c3c(=O)[nH]c(=O)n(C)c3nc12`, for which the growth was 54.2% in the test with HCT-15 colon; 77.6% in the test with HT29 colon; 53.2% in the test with SNB-75 CNS; 82.5% with SNB-19 CNS; 66.7% in the test on U251 CNS; 51.9% in the test on SK-MEL-5 melanoma. For the same compound, the results for the growth in the test with UACC-62 melanoma and in the test with SK-MEL-28 melanoma were 51.2% and 74.7%, respectively.

For the compound `COc1ccc2nc(-c3c(-c4ccccc4)nc4ncccn34)[nH]c2c1`, the growth was 96.5% in the test with HCT-15 colon; 94.1% in the test with HT29 colon; 78.1% with SNB-75 CNS; 101% with SNB-19 CNS; 99.5% in the test with U251 CNS; 95.6% in the test on SK-MEL-5 melanoma. For the same compound, in the test on SK-MEL-28 melanoma, the growth is 91.5%.

Turning to `COc1cc2c(cc1-c1c(C)noc1C)ncc1nc(C3CCC(F)(F)CC3)n([C@@H](C)COC(F)F)c12`, the growth is 13.4% in the test with HCT-15 colon; 18.7% with HT29 colon; 23.4% with SNB-75 CNS; 53.4% in the test on SNB-19 CNS; 50.5% with U251 CNS; 36.7% with PC-3 prostate. Moreover, the growth with LOX IMVI melanoma was 11%; with SK-MEL-28 melanoma it was 47.3%.

As to `C=C(C)[C@@H]1CC[C@]2(C=NCCCNCCCCNCCCN)CC[C@]3(C)[C@H](CC[C@@H]4[C@@]5(C)CCCNC(C)(C)[C@@H]5CC[C@]43C)[C@@H]12`, the growth is 82.6% in the test with HCT-15 colon; 39% with HT29 colon; 114% in the test with SNB-75 CNS; 88.3% in the test on SNB-19 CNS; 91.6% with U251 CNS; 96% in the test with SK-MEL-5 melanoma. In addition, the growth in the test on UACC-62 melanoma is 100%; in the test with SK-MEL-28 melanoma, 111%.

Take `CC(=O)n1c(/C(C#N)=C/c2ccc(N(C)C)cc2)cc2ccccc21`: the growth in the test on HCT-15 colon was 23.9%; in the test on HT29 colon it was 9.7% (active); in the test on SNB-75 CNS, -6.19% (active); in the test with SNB-19 CNS, 35.8%; with U251 CNS, 36.4%; in the test on SK-MEL-5 melanoma, 29.7%. For the same compound, the growth in the test with UACC-62 melanoma was 26.8%; in the test with SK-MEL-28 melanoma it was 60.8%.

As for `C[N+](C)(CCCCCC[N+](C)(C)C1c2ccccc2-c2ccccc21)C1c2ccccc2-c2ccccc21`, the growth in the test with HCT-15 colon was 105%; in the test on HT29 colon, 110%; with SNB-75 CNS, 95%; with SNB-19 CNS it was 105%; with U251 CNS it was 96.4%; with SK-MEL-5 melanoma, 111%. Moreover, the values for the growth in the test with UACC-62 melanoma, in the test on LOX IMVI melanoma and in the test on SK-MEL-28 melanoma were 108%, 104% and 111%, respectively.

As to `CC1(C)[C@@H](O)CC[C@]2(C)[C@H]3CC[C@@H]4[C@H]5[C@H](C(=O)/C=C/c6ccc(C(F)(F)F)cc6)CC[C@]5(CO)CC[C@@]4(C)[C@]3(C)CC[C@@H]12`, the growth was 34.4% in the test with HCT-15 colon; 36.1% in the test with HT29 colon; 60% in the test with SNB-75 CNS; 61.1% in the test with SNB-19 CNS; 53.6% with U251 CNS; 13.1% in the test with SK-MEL-5 melanoma. Besides, the growth was 36.5% in the test with UACC-62 melanoma and 54.6% in the test with SK-MEL-28 melanoma.

On to `COc1cccc(-c2nn(-c3ccccc3)cc2-c2ccnc(NCCCN)c2)c1`, for which the growth in the test with HCT-15 colon is 56.7%; in the test with HT29 colon, 86.2%; in the test with SNB-75 CNS it was 45.4%; with SNB-19 CNS, 48.9%; in the test with U251 CNS, 38.9%; in the test with SK-MEL-5 melanoma, 28.5%. Moreover, in the test on LOX IMVI melanoma, the growth is 54.8%.

With `COc1ccc2c(c1)c(-c1nc(-c3cn(C)c4ncccc34)cs1)cn2CCCN1CCCCC1`, the growth in the test with HCT-15 colon was -69.9% (active); with HT29 colon, -16.5% (active); in the test with SNB-75 CNS it was 77.5%; in the test with SNB-19 CNS, 55.2%; in the test with U251 CNS it was -18.4% (active); with SK-MEL-5 melanoma, 28.6%. Besides, the values for the growth in the test with LOX IMVI melanoma and in the test on SK-MEL-28 melanoma were 28.3% and -77.5% (active), respectively.

(Values after PubChem BioAssay (NCI).)
